This assay has as its target CLN5. Kind of assay: pooled miR-30 sensor sort-seq; sequence = guide strand. The note with it: shRNA.
Sequence TTCTTGTATAGTTGGTTTCTAT registered a sensor-assay potency score (higher = more potent) of -0.695.

Sequence TTCATTGTCCTGTTTCACCCAC gave a sensor-assay potency score (higher = more potent) of 0.245.

Turning to ATGTTCTTGAACTCTGCTCCAA, the sensor-assay potency score (higher = more potent) is -1.05.

TTCAATGTCATCATCACCCTCC yielded a sensor-assay potency score (higher = more potent) of 0.818.

In the case of TAGGTAAAAACCAATATTCAAA, the sensor-assay potency score (higher = more potent) is -1.15.

On to TGTTTGTGCACAATCACTGCAT, for which the sensor-assay potency score (higher = more potent) was 0.594.

Consider TAGCTTGACAATAAGGATCAGG, for which the sensor-assay potency score (higher = more potent) was -0.401.

For TATAGTTGCTACTTGAACTAAT, the sensor-assay potency score (higher = more potent) is -0.263.

TTGACAATAAGGATCAGGTTTT gave a sensor-assay potency score (higher = more potent) of -0.121.

Values taken from the OligoGym collection.
Also: reference of the scale not given here.
